# Over roughly 33,000 sequences, “E-score (-0.5 to 0.5)” has its median near -0.016; the highest 2% begin near 0.3. What follows is part of a selection rich in the highest values, with near analogues and random picks from the rest.
# Target: T1, Yer184c (UniProt P39961)
# T1 sequence: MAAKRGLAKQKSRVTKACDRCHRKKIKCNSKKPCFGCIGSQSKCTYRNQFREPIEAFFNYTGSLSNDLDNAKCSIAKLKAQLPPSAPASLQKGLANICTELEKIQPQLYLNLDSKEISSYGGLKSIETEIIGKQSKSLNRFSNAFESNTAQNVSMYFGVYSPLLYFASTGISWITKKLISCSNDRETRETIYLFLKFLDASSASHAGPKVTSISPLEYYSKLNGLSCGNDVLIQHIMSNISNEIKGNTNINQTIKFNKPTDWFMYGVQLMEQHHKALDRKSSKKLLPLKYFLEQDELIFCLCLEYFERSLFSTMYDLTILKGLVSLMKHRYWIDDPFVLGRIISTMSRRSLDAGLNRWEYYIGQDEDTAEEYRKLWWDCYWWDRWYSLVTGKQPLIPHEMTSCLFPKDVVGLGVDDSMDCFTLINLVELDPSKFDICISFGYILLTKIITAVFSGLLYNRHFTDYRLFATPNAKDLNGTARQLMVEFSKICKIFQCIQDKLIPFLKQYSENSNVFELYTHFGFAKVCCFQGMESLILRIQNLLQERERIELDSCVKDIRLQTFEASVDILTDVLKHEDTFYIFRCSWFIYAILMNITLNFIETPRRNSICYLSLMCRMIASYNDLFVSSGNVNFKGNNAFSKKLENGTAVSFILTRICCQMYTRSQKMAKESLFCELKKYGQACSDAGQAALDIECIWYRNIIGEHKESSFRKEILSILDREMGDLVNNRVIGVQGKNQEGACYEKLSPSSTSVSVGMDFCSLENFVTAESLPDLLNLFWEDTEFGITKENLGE
# Experiment: PBM E-score (8-mer binding enrichment) (E-score (-0.5 to 0.5)); higher = stronger / more preferred TF binding
# Details: protein concentration: 100 nM; construct: GST-full length
# Outline: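 GST-tagged yeast TFs (full-length or DNA-binding domain) were made by PURExpress in vitro transcription/translation and applied at about 100-200 nM to universal all-10-mer Agilent arrays. The arrays were made double-stranded by primer extension, on fresh or once-stripped slides. Bound protein was detected with fluorescent anti-GST, and scans were normalised with masliner. Each ungapped eight-base word, pooled with its reverse complement, received an E-score (modified Wilcoxon-Mann-Whitney statistic) from the Universal PBM Analysis Suite.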
row,Sequence,PBM E-score
1,CAGGGAAA,0.0066
2,ACGAAATA,0.11
3,AAGATTAT,0.106
4,GAGCCGCA,0.0573
5,ATTCCGGC,0.393
6,CACGGAGC,0.14
7,CTTCGGTC,0.309
8,ATATCTTG,0.0464
9,AAATTATA,0.205
10,TGCGGCAA,0.0333
11,GATCCAAA,0.196
12,ATAGATCA,0.216
13,CGGCGATA,0.36
14,TCTATGCA,0.0433
15,CCTCAGCC,-0.233
16,CTTCCGGC,0.343
17,TCCGGAAA,0.449
18,CCCAAGTC,-0.223
19,CCGAAAAG,0.31
20,AAGTAGCC,-0.0314
21,GGACCGAA,0.353
22,ACTCGGAA,0.341
23,ATTTCCCG,0.328
24,GTTAGAGA,-0.0529
25,AAGCCGAT,0.356
26,ATAAAACC,-0.0255

row,Sequence,PBM E-score
1,CGGATCAC,0.277
2,TTCAGAAA,0.0478
3,GCGCTTTA,0.0325
4,CCGAATTC,0.334
5,TCCTGCGA,0.00447
6,CGATACCG,-0.0503
7,AAAACTGT,0.0544
8,GGGCGGTA,-0.0752
9,ACCGAAGT,0.136
10,TGGCTAAA,0.0133
11,ATACTGCG,-0.0752
12,TAATATTA,0.381
13,GTGTGGGA,-0.0509
14,ACCCCGCG,-0.119
15,ACCTCAAA,0.137
16,CCGGAGTA,0.381
17,TTACGGAA,0.355
18,AAATATGT,0.304
19,ACCGGAAC,0.398
20,AATACCGA,0.165
21,AGTCTGAG,-0.14
22,CAAGGAAA,-0.0602
23,TCCGAGAA,0.324
24,CGATCTGC,0.0352
25,ATCCGACC,0.0769
26,CACCAGGC,-0.103

row,Sequence,PBM E-score
1,CATCCGAG,0.212
2,AGCCGCGC,0.103
3,ATAGAACA,-0.0179
4,CATGCCCG,0.0955
5,ATATATAG,0.282
6,ATATAAAT,0.305
7,GTACAATA,0.188
8,CACCGGAC,0.268
9,ATTGTTTC,0.324
10,CAGGATAG,0.0949
11,ATTCCGTG,0.313
12,ATTAACCC,0.0664
13,AACAGAAC,0.163
14,GCGCCGGA,0.355
15,ATAATATA,0.323
16,ACGTTGCT,-0.0994
17,CGGCATGC,0.272
18,AAGTTTGG,0.113
19,ATTCGCGA,-0.0163
20,ATAGATAT,0.161
21,CCCGAATA,0.196
22,CCGGTAAA,0.321
23,ATTTAATA,0.313
24,ATCAGTAA,0.166
25,ATATAACG,0.255
26,ACGGACGA,0.237

row,Sequence,PBM E-score
1,ATGACCTG,-0.0827
2,ACCCGGGT,0.299
3,GATCCGGA,0.395
4,ATATTTCC,0.177
5,GGAGTACC,-0.219
6,AAGAGGAA,0.23
7,ATCGGAAT,0.379
8,ATTTGCCA,-0.0738
9,CCAGATGC,-0.103
10,ACAACCTA,-0.00165
11,ACGGCTGA,0.0623
12,AATACCGT,0.188
13,AGTTCCCG,0.223
14,AAAGTGCA,-0.0658
15,CGGTATTA,0.251
16,GCCTGTGA,-0.282
17,TACGCTAA,0.0349
18,AATTATCC,0.116
19,GATTTCGA,0.042
20,CCCGCGGA,0.257
21,GTCGGACA,0.193
22,CCCGACTC,-0.0899
23,AACGTAAT,-0.0198
24,AACTCCGT,0.222
25,ATCCTTGA,0.0411
26,AGAGTAAC,0.0419

row,Sequence,PBM E-score
1,AACCGGGG,-0.0803
2,CCGCTGCG,-0.122
3,ATATCCGA,0.343
4,CTATTGCC,-0.131
5,CTCCAGAG,-0.154
6,TATCGGAA,0.351
7,CAAACAGC,-0.0581
8,ATGTGAGG,0.0347
9,CGGATCAA,0.318
10,CGGCGGAA,0.298
11,AGGTGAAC,-0.112
12,TAGCCGCA,-0.0301
13,CCGGTCTC,0.0994
14,ACAGCGGC,-0.0827
15,AACGGATC,0.306
16,TCGATTAA,0.148
17,AGTTCCGG,0.374
18,ATCATTCA,0.195
19,GAAATTAA,0.337
20,TATAATAA,0.324
21,AATTTTCG,0.092
22,CCCGAAGA,0.105
23,TGCAAAAA,0.00535
24,GCGCCAAA,-0.00708
25,GGATTCCC,-0.173
26,GCCGAAAA,0.439

row,Sequence,PBM E-score
1,ATATAAAC,0.17
2,AGCGTTGG,-0.251
3,GTCCTGCA,-0.122
4,CACCCCGC,0.0453
5,ATGGCCGG,0.215
6,TATAAATA,0.266
7,CAGTTCCG,0.199
8,AATATTCC,0.342
9,ATCCGGGA,0.258
10,AATGGCCG,0.0612
11,GAGCCGAA,0.372
12,AACCTCTT,0.178
13,AGCGGAAT,0.0752
14,AGCTTAAT,0.201
15,CTGCCGAC,0.0291
16,CATTCGGA,0.338
17,ATATACCC,0.021
18,AACCGGTC,0.229
19,CGAACCGC,0.189
20,TTACGCAA,0.0884
21,CAACCGAC,0.238
22,CTTGTTTC,0.0564
23,TGCCGTAA,0.0109
24,GTTCTGGA,0.0262
25,CCGTCCAA,-0.024
26,CCGCAAAC,0.144

row,Sequence,PBM E-score
1,CATCCGAA,0.338
2,CGTCCCGA,0.0521
3,CTCCGAGC,0.271
4,ATTGCCGC,0.162
5,GTTTCGTA,0.274
6,AAGGCGTG,-0.149
7,TCAGATCA,-0.00186
8,CGACTAAG,-0.0168
9,CGCGGCAA,0.274
10,CAAATGAG,-0.104
11,AGATTCCC,-0.0681
12,CACGGAAG,0.149
13,CTATATAG,-0.109
14,ACGAACAA,0.275
15,AGCCGGCA,0.404
16,GCCGGAAA,0.426
17,GAACTTGC,0.0842
18,ATTCGATC,0.111
19,CACCATCC,-0.292
20,ACCCTCGT,-0.116
21,GAGCCAAA,-0.115
22,AATCCGCA,0.101
23,TATATTAA,0.274
24,ATTCGCCA,0.0246
25,AACTTTCA,0.122
26,CGGGCCCG,0.351

row,Sequence,PBM E-score
1,TTACCGAA,0.336
2,CCTATCGA,-0.107
3,GTATCCCA,-0.0951
4,ACCCTACA,-0.0427
5,ACCGGCGC,0.226
6,CATTCCGC,-0.0761
7,ACGGGATC,0.0948
8,GTTCCGAA,0.369
9,GTCCGGAA,0.429
10,CCTGGGCA,-0.276
11,AATTCCGC,0.208
12,CCGGTTAA,0.297
13,AACTCCGA,0.325
14,CCTCCGTA,-0.0207
15,CTTTCCGC,0.187
16,GTGCACAC,-0.194
17,GTTGTACA,0.277
18,AATAATAG,0.00819
19,GCGCGGAA,0.138
20,TACCGGTA,0.23
21,GGACGCCA,-0.224
22,AGCCGGTA,0.306
23,ACGCTAAA,0.0442
24,AGGACAAG,-0.102
25,CCAAGGTC,-0.16
26,AATTTTAA,0.252

row,Sequence,PBM E-score
1,ACGGATGC,0.203
2,ATACACGG,0.047
3,CACATCCG,0.282
4,AAATGATT,0.316
5,CTCTTAGA,0.0666
6,CGGCGAAG,0.205
7,CTACCGGC,0.0792
8,AGTTATGG,-0.0312
9,TGGGTCAA,-0.147
10,ATGAGTAA,0.0956
11,AAATCAAA,0.13
12,ACGGAAGA,0.262
13,CCCATTCC,-0.258
14,ACGGATCC,0.288
15,AAATCCGT,0.181
16,CTTATAAA,0.174
17,ATCGGACA,0.303
18,CTATTTAA,0.0903
19,CCCCGGCC,0.0277
20,CCTCAGCG,0.0964
